aSyn 5UTR act = Activators via SNCA 5'UTR binding, MLPCN; 300,000 tested, 7.1% active; alpha-synuclein 5'UTR reporter, activators screen; AID 1814; activity score, % (tested at 7.5 µM), hits read low; in the data active means activity score below about -60%
A number is an active result. A selection follows.

How did CCCOC1CCCN(C(=O)c2cc(COc3c(F)cccc3F)on2)C1 (stereo unspecified) do in these assays?
aSyn 5UTR act: -135.6

Results for Cn1ncc(Cl)c1C(=O)Nc1ccc(Cl)cn1 ?
aSyn 5UTR act: -113.8

How did CCCC(=O)Nc1ccc(C(=O)N/N=C/c2ccc([N+](=O)[O-])o2)cc1 do in these assays?
aSyn 5UTR act: inactive

Results for O=C(COc1ccccc1)Nc1ccc(NC(=O)c2ccco2)cc1 ?
aSyn 5UTR act: -65

How did Cc1ccc(/C=N/Nc2nc3ccccc3[nH]2)s1 do in these assays?
aSyn 5UTR act: -312

What do the screens show for `COc1ccc(-c2ncc3ccccn23)cc1`?
aSyn 5UTR act: -142.3

How did Cc1nnc2n1N=CC=C(c1ccccc1)S2 do in these assays?
aSyn 5UTR act: -94

What do the screens show for `CC1(C)CC(=O)c2cnc(N3CCc4ccccc4C3)nc2C1`?
aSyn 5UTR act: -217.8

Results for COc1ccc2nc(NC(=O)c3cccnc3SC)sc2c1 ?
aSyn 5UTR act: -130

How did CC1CCCN(c2ccc(C(=O)NCc3cccs3)cn2)C1 (stereo unspecified) do in these assays?
aSyn 5UTR act: -85

What do the screens show for `COc1ccc(C(=O)Nc2cccc3c2CCCC3)cc1`?
aSyn 5UTR act: -131.7

What do the screens show for `c1ccc(-n2ncc3c(NCCN4CCCCC4)ncnc32)cc1`?
aSyn 5UTR act: -133

How did CCC(C)c1ccc(NC(=O)N2CCOCC2)cc1 (stereo unspecified) do in these assays?
aSyn 5UTR act: -102

Results for c1ccc2[nH]c(SCCN3CCOCC3)nc2c1 ?
aSyn 5UTR act: -78

How did COc1cccc2cc(C(=O)OCC(=O)NCc3ccc4c(c3)OCO4)c(=O)oc12 do in these assays?
aSyn 5UTR act: -92

How did O=C(Nc1ncccc1O)c1ccc(S(=O)(=O)Nc2ccccc2)cc1 do in these assays?
aSyn 5UTR act: active

How did COc1ccc(-c2cc(=Nc3c(C)n(C)n(-c4ccccc4)c3=O)c3ccccc3o2)cc1 do in these assays?
aSyn 5UTR act: -270

How did COc1ccc2[nH]c3c(=O)n(CCc4ccccc4)cnc3c2c1 do in these assays?
aSyn 5UTR act: -75.6

Results for O=C(O)c1ccc(-c2ccc(-c3ccccc3)cc2)s1 ?
aSyn 5UTR act: inactive

What do the screens show for `S=C(Nc1ccc(Cl)cc1)NC1CCCCC1`?
aSyn 5UTR act: -73

How did c1ccc(N=Nc2ccc3cccccc2-3)cc1 do in these assays?
aSyn 5UTR act: -259

How did COc1cccc(NC(=S)Nc2cc(C(=O)O)ccc2N2CC3CC(C2)c2cccc(=O)n2C3)c1 (stereo unspecified) do in these assays?
aSyn 5UTR act: -95

How did Cc1nc2c(ccc3c2ccc2nc(C)sc23)s1 do in these assays?
aSyn 5UTR act: -112.5

How did CCOC(=O)c1c(-c2ccccc2)nc2ccc(C)cn12 do in these assays?
aSyn 5UTR act: -165.9

Results for Cc1ccc2nc(SCC(=O)Nc3ccc4sc(C)nc4c3)c(C#N)cc2c1 ?
aSyn 5UTR act: -129

What do the screens show for `O=C(NNC(=S)Nc1ccc(Cl)cc1)c1cccs1`?
aSyn 5UTR act: -124.7

What do the screens show for `C/C(=C\c1ccc(N)cc1)c1nc2ccccc2[nH]1`?
aSyn 5UTR act: -172

What do the screens show for `CC(C)SCCCCOc1ccc2ccccc2c1`?
aSyn 5UTR act: -112.2

What do the screens show for `O=C(Nc1nnc(-c2ccccc2F)s1)c1cccnc1`?
aSyn 5UTR act: -116

How did Cc1ccc(-c2nn(-c3ccccc3)cc2/C=N/NS(=O)(=O)c2ccccc2)cc1 do in these assays?
aSyn 5UTR act: -76

What do the screens show for `Cc1[nH]c2ccccc2c1C(=O)CSc1ccccc1`?
aSyn 5UTR act: -86

Results for O=C(c1cc(-c2ccco2)on1)N1CCCc2ccccc21 ?
aSyn 5UTR act: -69

What do the screens show for `Cc1ccc(NC(=O)c2cc(-c3cccc(O)c3)on2)cc1C`?
aSyn 5UTR act: -115

How did Nc1nc(Nc2cccc(F)c2)nc2ccccc12 do in these assays?
aSyn 5UTR act: -196

Results for O=C(Nc1ccc(N2CCCC2)cc1)c1cc2ccccc2o1 ?
aSyn 5UTR act: -131

How did COc1ccc(C(=O)OCc2csc(C)n2)c(O)c1 do in these assays?
aSyn 5UTR act: -180

Results for Cc1nc(-c2ccccc2)sc1C(=O)Nc1ccccc1F ?
aSyn 5UTR act: -66

How did CCOC(=O)c1sc(=NC(=O)c2ccc(C)c(C)c2)n(C)c1C do in these assays?
aSyn 5UTR act: -283

Results for O=C1Nc2ccccc2/C1=C/c1cnc(-c2ccccc2)[nH]1 ?
aSyn 5UTR act: -78

How did c1cncc(-c2noc(C34CC5CC(CC(C5)C3)C4)n2)c1 do in these assays?
aSyn 5UTR act: -87

How did Cc1c(C(=O)NCc2ccccn2)oc2ccc(Br)cc12 do in these assays?
aSyn 5UTR act: -130.8

How did OC1(c2ccc(Cl)cc2)CCN(Cc2cn[nH]c2-c2ccc(F)cc2)CC1 do in these assays?
aSyn 5UTR act: inactive

What do the screens show for `COc1ccc2nc(Cl)c(/C=N/Nc3ccccn3)cc2c1`?
aSyn 5UTR act: -88

What do the screens show for `C/C(=N/NC(=O)c1ccc(Br)o1)c1cccs1`?
aSyn 5UTR act: -73

Results for O=C(Nc1ccc(-c2noc(CCc3ccccc3)n2)cc1)c1cccnc1 ?
aSyn 5UTR act: -67

Results for c1ccc(OCc2nc(-c3ccncc3)no2)cc1 ?
aSyn 5UTR act: -81.8

Results for O=C(Nc1nccs1)c1ccc(-c2ccccc2Cl)o1 ?
aSyn 5UTR act: -286

What do the screens show for `O=C(Nc1nnc(C(F)(F)F)s1)c1ccc(Br)s1`?
aSyn 5UTR act: -75.5

How did O=[N+]([O-])c1ccc(-c2ccc(/C=N/O)o2)cc1 do in these assays?
aSyn 5UTR act: -95.3

Results for Nc1cc(N)nc(SCCOc2ccccc2F)n1 ?
aSyn 5UTR act: -81.3

Results for Cc1ccc(C(=O)NCCc2csc(C)n2)cc1 ?
aSyn 5UTR act: -81

How did COc1ccc(NC(=O)c2cc(Br)c(Br)s2)cn1 do in these assays?
aSyn 5UTR act: -69

How did CCCc1nc(Nc2nc3ccccc3o2)nc(C)c1C(=O)OCC do in these assays?
aSyn 5UTR act: -80

Results for C#Cc1ccc([C@@H]2C=C(C(=O)N3CCN(Cc4ccccc4)CC3)O[C@H](OCCCCO)C2)cc1 ?
aSyn 5UTR act: inactive

Results for COc1ccc(C2=NN(C(C#N)c3ccc(OC)c(OC)c3)C(c3ccccc3)C2)cc1 (stereo unspecified) ?
aSyn 5UTR act: -172

Results for CC(C)(C)c1ccc(OCc2ccc(C(=O)N3CCOCC3)o2)cc1 ?
aSyn 5UTR act: -119.3

Results for CC(=O)c1cccc(NC(=S)NC(=O)c2ccc(C)cc2)c1 ?
aSyn 5UTR act: -83

Results for O=C(NNC(=S)NC(=O)c1sc2ccccc2c1Cl)c1ccc(Cl)cc1 ?
aSyn 5UTR act: -67.0

Results for O=C(Nc1ccccn1)c1ccco1 ?
aSyn 5UTR act: -100.3

What do the screens show for `CC(Oc1cccc(Cl)c1)C(=O)Nc1nc(-c2ccccn2)cs1` (stereo unspecified)?
aSyn 5UTR act: inactive

Results for Cc1ccc2nc(NC(=O)CCn3cccc3)sc2c1 ?
aSyn 5UTR act: -115

How did CC1CN(C(=O)Nc2ccc3c(c2)OCO3)CC(C)O1 (stereo unspecified) do in these assays?
aSyn 5UTR act: -152

Results for O=C(N/N=C/C=C\c1ccccc1[N+](=O)[O-])c1cc(-c2ccc3ccccc3c2)n[nH]1 ?
aSyn 5UTR act: -88

How did O=C(NCCN1CCOCC1)c1cc(-c2ccccc2)on1 do in these assays?
aSyn 5UTR act: -130.4

What do the screens show for `Cc1ccc(S(=O)(=O)N2CCCCC2CCNC(=O)C(=O)Nc2ccccc2F)cc1` (stereo unspecified)?
aSyn 5UTR act: -148.4
